PfGluPho inh: PfG6PD (Plasmodium falciparum) enzyme inhibition. PfGluPho enzyme, NADPH resazurin-diaphorase fluorescence. inhibition, % at 20 µM. 350,000 compounds, 0.78% hits;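 active = inhibition reaching at least a set limit at 20 µM in the primary screen, cut at about 59% in these data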
PRMT1 inh: blocks human protein arginine methyltransferase 1. inhibition, % at 2.79 µM. Q99873. recombinant PRMT1, activity-based probe fluorescence polarization. 370,000 compounds, 1.3% hits;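 active = inhibition above about 21% made by adding two undisclosed values, limit read from the data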
M18AAP inhibitor: blocks P. falciparum M18 aspartyl aminopeptidase | recombinant PfM18AAP, H-Glu-NHMec fluorogenic cleavage | inhibition, % at 7.35 µM | 290,000 compounds, 1.2% hits;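 active = inhibition above the campaign mean inhibition over all tested compounds plus 3 SD, cut at about 28% in these data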
MBD2 inh: blocks human MBD2 binding to methylated DNA; 370,000 compounds, 0.31% hits; TR-FRET, MBD2 binding to methylated oligonucleotide; inhibition, % at 4.4 µM; AID 686964; in the data active = inhibition above about 13%
Target sequence (Q9UBB5 whole entry, looked up): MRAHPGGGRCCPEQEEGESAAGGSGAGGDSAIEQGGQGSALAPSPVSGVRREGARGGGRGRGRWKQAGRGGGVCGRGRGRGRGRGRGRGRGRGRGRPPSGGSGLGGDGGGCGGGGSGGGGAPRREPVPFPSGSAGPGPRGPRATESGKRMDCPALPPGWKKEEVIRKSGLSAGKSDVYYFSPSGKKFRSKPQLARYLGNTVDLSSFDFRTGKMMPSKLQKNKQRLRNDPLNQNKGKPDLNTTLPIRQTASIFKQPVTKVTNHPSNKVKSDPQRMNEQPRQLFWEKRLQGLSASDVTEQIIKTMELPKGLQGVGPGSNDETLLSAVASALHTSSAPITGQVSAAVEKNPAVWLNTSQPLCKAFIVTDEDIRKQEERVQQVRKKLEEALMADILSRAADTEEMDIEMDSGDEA
UHRF1 binding: UHRF1 methyl-DNA binding inhibition; inhibition, % at 4.4 µM; Q96T88; 370,000 compounds, 0.75% hits; UHRF1 binding to methylated oligo, TR-FRET; AID 687016; in the data active = inhibition above about 21%;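 also: UHRF1 SRA domain binding a hemimethylated CpG hairpin DNA probe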
PfG6PD confirm: PfG6PD inhibition, single-dose confirmed. 2,400 compounds, 34% hits. AID 504753. recombinant PfGluPho, NADPH-diaphorase-resazurin fluorescence. inhibition, % at 20 µM. shares compounds with PfGluPho inh;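 active = inhibition of at least 50% at 20 µM in any single replicate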
Diaphorase 10uM: counter-screen for P. falciparum G6PD inhibitors: diaphorase inhibitors, oxidizers; shares compounds with PfGluPho inh; diaphorase-coupled resazurin reduction, fluorescence, NADPH 10 uM; inhibition, % at 20 µM; 820 compounds, 39% hits; AID 504862;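 active = average inhibition reaching 50% or more with the compound at 20 µM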;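 also: resorufin red fluorescence formed as diaphorase reduces resazurin using NADPH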
Diaphorase 30uM: inhibits diaphorase or oxidizes, flagging false PfG6PD hits; shares compounds with PfGluPho inh; Diaphorase/resazurin coupled assay, resorufin fluorescence, 30 uM NADPH; 820 compounds, 29% hits; inhibition, % at 20 µM;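 active = inhibition averaging 50% or more, tested at 20 µM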
Each line names hits and unclear results; the compound was inactive in the other large screens (follow-up assays come after a bar, where shown). Compounds with a hit are over-represented: about 3.3% of the library has one in this group of screens.

C[C@H](NC(N)=O)C(=O)Nc1ccc(N2CCOCC2)c(S(=O)(=O)Nc2ccc(Cl)cc2)c1	PfGluPho inh 76 (no result: M18AAP inhibitor) | PfG6PD confirm 58 | Diaphorase 10uM inactive | Diaphorase 30uM inactive
CC(=O)OCCCNc1cc(Sc2nc3ccccc3s2)c2nonc2c1[N+](=O)[O-]	PfGluPho inh 99 (no result: PRMT1 inh, MBD2 inh, UHRF1 binding) | PfG6PD confirm 63 | Diaphorase 10uM inactive | Diaphorase 30uM inactive
CC(C)CN1C(=O)[C@]2(CC(=O)N(C)C2c2ccccc2)c2cc(-n3cc(CCCC#N)nn3)ccc21 (stereo partly drawn)	none (no result: PfGluPho inh, M18AAP inhibitor)
COc1cc(C(=O)Nc2scc(-c3ccc(C)cc3)c2C(=O)O)cc(OC)c1OC	PfGluPho inh 76 | PfG6PD confirm inactive
O=c1cnnc(N/N=C/c2ccccn2)[nH]1	none | PfG6PD confirm inactive
FC(F)(F)c1nc2nc(Cl)c(Cl)nc2[nH]1	none (no result: M18AAP inhibitor)
CN(C)/C=C(\C=O)c1ncc(C(F)(F)F)cc1Cl	none
Cn1c(C(=O)Nc2ccc3c(c2)OCO3)cc2sccc21	PfGluPho inh 81 | PfG6PD confirm inactive
O=C1c2ccccc2-c2onc3ccc(NCc4ccco4)c1c23	PfGluPho inh 74 (no result: PRMT1 inh, MBD2 inh, UHRF1 binding) | PfG6PD confirm inactive
O=C(CCN1CCCCC1)c1ccc2c(c1)OCO2	none
Cc1ccc(-n2c(SCC(=O)Nc3ccc4c(c3)OCCO4)nnc2-c2cccnc2)cc1	none (no result: PfGluPho inh, M18AAP inhibitor)
COC(=O)C1CN(Cc2ccc(OC)cc2)CCS(=O)(=O)N1Cc1ccc(OC)cc1 (stereo not drawn)	none (no result: PfGluPho inh, M18AAP inhibitor)
COc1ccc(/C=C\c2nc(=O)c3ccccc3o2)cc1	none
CCOC(=O)/C(=C\c1ccccc1)C(=O)c1cc(C(C)=O)c(Nc2ccccc2)s1	none
O=C(NCc1ccccc1)OC1CCC12CCC(c1ccccc1)CC2 (stereo not drawn)	none (no result: PfGluPho inh, M18AAP inhibitor)
COc1ccccc1Cc1c(C2CCCCC2)nc2c(C)cc(Br)cn12	none (no result: PfGluPho inh, M18AAP inhibitor)
O=C(Nc1c(O)c2ccccc2[nH]c1=O)c1ccco1	none
CCCCNc1ccc2c(c1)OC[C@H](C)NS2(=O)=O	none (no result: PfGluPho inh, M18AAP inhibitor)
CCCOc1ccc2oc(=O)c3c(c2c1)CCCN3C(=O)CN1CCc2ccccc2C1	PfGluPho inh 60 | PfG6PD confirm inactive
N#C/C(=C\c1cccc(O)c1)C(=O)N1CCCCC1	none
CC(=O)c1sc(NC(=O)c2cnc(Cl)c(Cl)c2)nc1C	PfGluPho inh 62 | PfG6PD confirm inactive
COc1ccc(C=NNc2ccc(S(=O)(=O)Nc3ccccc3C(=O)O)cc2[N+](=O)[O-])c(OC)c1	none (no result: PRMT1 inh, M18AAP inhibitor, MBD2 inh, UHRF1 binding)
Cc1ccc(/C=[N+](\[O-])c2ccc(N(C)C)cc2)c2nsnc12	PfGluPho inh 64, M18AAP inhibitor 31 | PfG6PD confirm inactive
C[n+]1cccc2cccc([O-])c21	PfGluPho inh 82 | PfG6PD confirm inactive
Cc1cccc(Nc2nc(-c3c(C)nc4ccccn34)cs2)c1	none
Cc1ccc(/C=C/C(=O)N2CCN(S(=O)(=O)/C=C/c3ccccc3)CC2)o1	PfGluPho inh 63 | PfG6PD confirm inactive
O=C(Nc1ccc(OCC(F)(F)C(F)F)c(C(F)(F)F)c1)c1ccc(Cl)cc1	PfGluPho inh 86 | PfG6PD confirm inactive
CC(C)c1nnc(NC(=O)c2cccc(-n3cnnn3)c2)s1	PfGluPho inh 76 | PfG6PD confirm 56 | Diaphorase 10uM 53 | Diaphorase 30uM inactive
ONC(=Nc1ccccc1Cl)c1ccccc1Cl	PfGluPho inh 68 | PfG6PD confirm inactive
COc1ccc(OC)c(-c2c3c([nH]c(=S)c2C#N)CCCC3)c1	PfGluPho inh 61 | PfG6PD confirm inactive
C[C@H]1CN([C@@H](C)CO)C(=O)c2c(c3ccccc3n2C)-c2ccccc2CO[C@H]1CN(C)C(=O)Nc1cccc(F)c1	none (no result: PfGluPho inh, M18AAP inhibitor)
CC(C)c1ccc(N=C2N=C(N)c3ccccc32)cc1	PfGluPho inh 59 | PfG6PD confirm inactive
O=[N+]([O-])c1ccc(O)c(/C=N/n2cnc3ccccc32)c1	none

Source: PubChem BioAssay
